{"source": "the supplement of paper PMC8728848", "assay_in_all_cases": "glycan array binding signal (z-score within array); higher = stronger binding", "conditions_in_all_cases": "glycan notation: IUPAC condensed, linker removed", "key": {"[1]": {"target": "Fuc(a1-2)Gal(b1-3)GalNAc(a1-3)[Fuc(a1-2)]Gal(b1-4)GlcNAc", "how_it_was_run": "(§1)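 Glycan array data came from 3228 arrays in the Consortium for Functional Glycomics database, and only arrays with an available protein sequence were kept. Glycan names were put into IUPAC-condensed notation, and columns mapping to the same glycan were averaged. The binding signal is a within-array Z-score, averaged across arrays of one protein sequence run at different concentrations or buffers and across linkers. A negative Z-score can be read as non-binding.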"}, "[2]": {"target": "Fuc(a1-2)Gal(b1-4)GlcNAc(b1-2)Man(a1-3)[Fuc(a1-2)Gal(b1-4)GlcNAc(b1-2)Man(a1-6)]Man(b1-4)GlcNAc(b1-4)[Fuc(a1-6)]GlcNAc", "how_it_was_run": "as §1"}, "[3]": {"target": "Fuc(a1-2)Gal(b1-4)[Fuc(a1-3)]GlcNAc(b1-2)[Fuc(a1-2)Gal(b1-4)[Fuc(a1-3)]GlcNAc(b1-4)]Man(a1-3)[Fuc(a1-2)Gal(b1-4)[Fuc(a1-3)]GlcNAc(b1-2)Man(a1-6)]Man(b1-4)GlcNAc(b1-4)GlcNAc", "how_it_was_run": "as §1"}, "[4]": {"target": "Fuc(a1-2)Gal(b1-4)[Fuc(a1-3)]GlcNAc(b1-3)Gal(b1-4)[Fuc(a1-3)]GlcNAc(b1-3)Gal(b1-4)[Fuc(a1-3)]GlcNAc", "how_it_was_run": "as §1"}, "[5]": {"target": "Fuc(a1-2)Gal6S(b1-3)GlcNAc6S", "how_it_was_run": "as §1"}, "[6]": {"target": "Fuc(a1-2)[Gal(a1-3)]Gal(b1-4)GlcNAc(b1-2)Man", "how_it_was_run": "as §1"}, "Fuc(a1-3)GlcNAc": {"target": "Fuc(a1-3)GlcNAc", "how_it_was_run": "as §1"}, "[7]": {"target": "Fuc(a1-3)[Gal(b1-4)]GlcNAc", "how_it_was_run": "as §1"}, "[8]": {"target": "Fuc(a1-3)[GalNAc(b1-4)]GlcNAc", "how_it_was_run": "as §1"}, "[9]": {"target": "Gal(a1-3)Gal(b1-3)[Fuc(a1-4)]GlcNAc(b1-2)Man(a1-3)[Gal(a1-3)Gal(b1-3)[Fuc(a1-4)]GlcNAc(b1-2)Man(a1-6)]Man(b1-4)GlcNAc(b1-4)GlcNAc", "how_it_was_run": "as §1"}, "Gal(a1-3)Gal(b1-4)Glc": {"target": "Gal(a1-3)Gal(b1-4)Glc", "how_it_was_run": "as §1"}, "[10]": {"target": "Gal(a1-3)[Gal(a1-4)]Gal(b1-4)GlcNAc", "how_it_was_run": "as §1"}, "[11]": {"target": "Gal(b1-3)GlcNAc(b1-6)Gal(b1-4)GlcNAc", "how_it_was_run": "as §1"}, "[12]": {"target": "Gal(b1-4)GlcNAc(b1-3)Gal(b1-3)GlcNAc", "how_it_was_run": "as §1"}, "[13]": {"target": "Gal(b1-4)GlcNAc(b1-3)Gal(b1-4)GlcNAc(b1-2)Man(a1-3)[Gal(b1-4)GlcNAc(b1-3)Gal(b1-4)GlcNAc(b1-2)Man(a1-6)]Man(b1-4)GlcNAc(b1-4)GlcNAc", "how_it_was_run": "as §1"}, "[14]": {"target": "Gal(b1-4)GlcNAc(b1-3)Gal(b1-4)GlcNAc(b1-3)Gal(b1-4)GlcNAc", "how_it_was_run": "as §1"}, "[15]": {"target": "Gal(b1-4)GlcNAc(b1-3)Gal(b1-4)GlcNAc(b1-3)Gal(b1-4)GlcNAc(b1-2)Man(a1-3)[Gal(b1-4)GlcNAc(b1-3)Gal(b1-4)GlcNAc(b1-3)Gal(b1-4)GlcNAc(b1-2)Man(a1-6)]Man(b1-4)GlcNAc(b1-4)GlcNAc", "how_it_was_run": "as §1"}, "[16]": {"target": "Gal(b1-4)GlcNAc(b1-3)Gal(b1-4)GlcNAc(b1-3)Gal(b1-4)GlcNAc(b1-3)Gal(b1-4)GlcNAc(b1-2)[Gal(b1-4)GlcNAc(b1-3)Gal(b1-4)GlcNAc(b1-3)Gal(b1-4)GlcNAc(b1-3)Gal(b1-4)GlcNAc(b1-6)]Man(a1-6)[Gal(b1-4)GlcNAc(b1-3)Gal(b1-4)GlcNAc(b1-3)Gal(b1-4)GlcNAc(b1-3)Gal(b1-4)GlcNAc(b1-2)Man(a1-3)]Man(b1-4)GlcNAc(b1-4)[Fuc(a1-6)]GlcNAc", "how_it_was_run": "as §1"}, "[17]": {"target": "Gal(b1-4)GlcNAc(b1-3)Gal(b1-4)GlcNAc(b1-3)Gal(b1-4)GlcNAc(b1-3)Gal(b1-4)GlcNAc(b1-3)Gal(b1-4)GlcNAc(b1-2)[Gal(b1-4)GlcNAc(b1-3)Gal(b1-4)GlcNAc(b1-3)Gal(b1-4)GlcNAc(b1-3)Gal(b1-4)GlcNAc(b1-3)Gal(b1-4)GlcNAc(b1-6)]Man(a1-6)[Gal(b1-4)GlcNAc(b1-3)Gal(b1-4)GlcNAc(b1-3)Gal(b1-4)GlcNAc(b1-3)Gal(b1-4)GlcNAc(b1-3)Gal(b1-4)GlcNAc(b1-2)Man(a1-3)]Man(b1-4)GlcNAc(b1-4)[Fuc(a1-6)]GlcNAc", "how_it_was_run": "as §1"}, "[18]": {"target": "Gal(b1-4)GlcNAc(b1-6)Gal(b1-4)GlcNAc", "how_it_was_run": "as §1"}, "Gal3S(b1-3)GlcNAc": {"target": "Gal3S(b1-3)GlcNAc", "how_it_was_run": "as §1"}, "Gal3S6S(b1-4)GlcNAc6S": {"target": "Gal3S6S(b1-4)GlcNAc6S", "how_it_was_run": "as §1"}, "[19]": {"target": "GalNAc(b1-4)GlcNAc(b1-2)Man(a1-3)[GalNAc(b1-4)GlcNAc(b1-2)Man(a1-6)]Man(b1-4)GlcNAc(b1-4)GlcNAc", "how_it_was_run": "as §1"}, "[20]": {"target": "GlcNAc(a1-4)Gal(b1-4)GalNAc", "how_it_was_run": "as §1"}, "[21]": {"target": "GlcNAc(b1-3)Gal(b1-4)GlcNAc(b1-2)Man(a1-3)[GlcNAc(b1-3)Gal(b1-4)GlcNAc(b1-2)Man(a1-6)]Man(b1-4)GlcNAc(b1-4)[Fuc(a1-6)]GlcNAc", "how_it_was_run": "as §1"}, "[22]": {"target": "GlcNAc(b1-3)Gal(b1-4)GlcNAc(b1-3)Gal(b1-4)GlcNAc(b1-2)Man(a1-3)[GlcNAc(b1-3)Gal(b1-4)GlcNAc(b1-3)Gal(b1-4)GlcNAc(b1-2)Man(a1-6)]Man(b1-4)GlcNAc(b1-4)GlcNAc", "how_it_was_run": "as §1"}, "[23]": {"target": "GlcNAc(b1-3)Gal(b1-4)GlcNAc(b1-3)Gal(b1-4)GlcNAc(b1-2)Man(a1-3)[GlcNAc(b1-3)Gal(b1-4)GlcNAc(b1-3)Gal(b1-4)GlcNAc(b1-2)Man(a1-6)]Man(b1-4)GlcNAc(b1-4)[Fuc(a1-6)]GlcNAc", "how_it_was_run": "as §1"}, "[24]": {"target": "GlcNAc6S(b1-3)Gal(b1-4)GlcNAc", "how_it_was_run": "as §1"}, "Kdn(a2-3)Gal(b1-3)GlcNAc": {"target": "Kdn(a2-3)Gal(b1-3)GlcNAc", "how_it_was_run": "as §1"}, "[25]": {"target": "Man(a1-2)Man(a1-3)[Man(a1-6)]Man(a1-6)[Man(a1-2)Man(a1-3)]Man(b1-4)GlcNAc(b1-4)GlcNAc", "how_it_was_run": "as §1"}}, "note": "About 410 targets per protein were measured; listed, in parts, are those with the strongest signals and a random draw of the rest."}
{"binder": "PX14379D-pdi-530-26-530 (Parabacteroides distasonis) (protein) DETVYDKLPADDFGQSTAELNALIGNSHNTMKKFWTEYMHLSECSGSMAVTPTRRGGDWYDGGQYREIYMHTWTSQTSRVKSAWKAATEAIGTCNEAIRKLQNSEILTEEEKAQDVADLRGVRAFWIYVMMDYWGNIPLLTEFHPTDKVFPGNSSRQEVFDWLIQEVEEIKDICPPATTENYGSFTQGAAYSLLAKLYLNAEAWGVTFSGNAYQKVIDNCDKVMAMGYILEPNWKDNFSVTNENSKEAILAATFSSSDTGNDGNVKNELHNNTLHYKDYLSLGITASGTWNGICAQPEYVRLFDEEDARLDGTFLTGLMIDKSTGKPIMTDHNNELNHTIDVNMIPGMEYDGTNWSAVEQHDGARCFKWEFASDLTSSMGNDFHIFRLADIYLMKAEALLRGGGSVSEATALVNTIRERGYGNSDHNYATVTLKEVQLERRLELAWEVYSRQDDIRFGCFTTGMWPQSNCERKADDYLKLLPVSQDAWQVNPNLKQNPGYAAFSK", "values": [{"measurement": "glycan array binding signal (z-score)", "setting": "[1]", "value": -1.42}, {"measurement": "glycan array binding signal (z-score)", "setting": "[2]", "value": -0.233}, {"measurement": "glycan array binding signal (z-score)", "setting": "[3]", "value": -0.436}, {"measurement": "glycan array binding signal (z-score)", "setting": "[4]", "value": 2.52}, {"measurement": "glycan array binding signal (z-score)", "setting": "[5]", "value": 2.88}, {"measurement": "glycan array binding signal (z-score)", "setting": "[6]", "value": 1.09}, {"measurement": "glycan array binding signal (z-score)", "setting": "Fuc(a1-3)GlcNAc", "value": -0.715}, {"measurement": "glycan array binding signal (z-score)", "setting": "[7]", "value": -0.689}, {"measurement": "glycan array binding signal (z-score)", "setting": "[8]", "value": -0.221}, {"measurement": "glycan array binding signal (z-score)", "setting": "[9]", "value": 2.48}, {"measurement": "glycan array binding signal (z-score)", "setting": "Gal(a1-3)Gal(b1-4)Glc", "value": -0.838}, {"measurement": "glycan array binding signal (z-score)", "setting": "[10]", "value": 4.67}, {"measurement": "glycan array binding signal (z-score)", "setting": "[11]", "value": -1.22}, {"measurement": "glycan array binding signal (z-score)", "setting": "[12]", "value": -1.08}, {"measurement": "glycan array binding signal (z-score)", "setting": "[13]", "value": 2.97}, {"measurement": "glycan array binding signal (z-score)", "setting": "[14]", "value": -0.298}, {"measurement": "glycan array binding signal (z-score)", "setting": "[15]", "value": 1.92}, {"measurement": "glycan array binding signal (z-score)", "setting": "[16]", "value": 3.06}, {"measurement": "glycan array binding signal (z-score)", "setting": "[17]", "value": 1.59}, {"measurement": "glycan array binding signal (z-score)", "setting": "[18]", "value": 0.063}, {"measurement": "glycan array binding signal (z-score)", "setting": "Gal3S(b1-3)GlcNAc", "value": -0.593}, {"measurement": "glycan array binding signal (z-score)", "setting": "Gal3S6S(b1-4)GlcNAc6S", "value": 2.52}, {"measurement": "glycan array binding signal (z-score)", "setting": "[19]", "value": 2.64}, {"measurement": "glycan array binding signal (z-score)", "setting": "[20]", "value": -0.622}, {"measurement": "glycan array binding signal (z-score)", "setting": "[21]", "value": 0.749}, {"measurement": "glycan array binding signal (z-score)", "setting": "[22]", "value": 2.91}, {"measurement": "glycan array binding signal (z-score)", "setting": "[23]", "value": 2.19}, {"measurement": "glycan array binding signal (z-score)", "setting": "[24]", "value": 0.56}, {"measurement": "glycan array binding signal (z-score)", "setting": "Kdn(a2-3)Gal(b1-3)GlcNAc", "value": -0.752}, {"measurement": "glycan array binding signal (z-score)", "setting": "[25]", "value": -1.26}]}
